Reference: publication PMC6602471
Whole data set: some 1,300 sequences, median “log fluorescence intensity” near 8.3, cut for the highest 2% near 12. The full list was thinned out, with the highest values kept by preference.

Molecular target: T1, ETS1 (Homo sapiens, UniProt P14921 1-441)
T1 sequence: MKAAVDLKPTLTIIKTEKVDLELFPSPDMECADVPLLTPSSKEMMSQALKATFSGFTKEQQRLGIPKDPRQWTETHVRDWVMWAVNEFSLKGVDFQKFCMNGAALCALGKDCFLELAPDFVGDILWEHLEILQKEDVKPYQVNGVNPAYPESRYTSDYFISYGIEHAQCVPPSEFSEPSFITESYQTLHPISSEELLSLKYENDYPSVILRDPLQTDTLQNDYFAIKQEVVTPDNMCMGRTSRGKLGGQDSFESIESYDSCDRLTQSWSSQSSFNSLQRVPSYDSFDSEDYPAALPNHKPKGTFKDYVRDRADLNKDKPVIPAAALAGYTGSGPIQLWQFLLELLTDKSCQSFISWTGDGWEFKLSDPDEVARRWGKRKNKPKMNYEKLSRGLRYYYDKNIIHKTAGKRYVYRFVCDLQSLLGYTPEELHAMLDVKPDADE
Test: custom PBM; custom protein-binding microarray; buffer, salt, pH and temperature not stated; high values mean tight binding
Details: dsDNA, one strand shown

Sequence | binding signal
GGAAAAAGGCCCAGGGGAACACCGGAAGTGGGCTTAGTCTTGATTCGCTTGACGCTGCTG | 12.1 log fluorescence intensity
GAAAAAAGGCCCAGGGTAACACCGGAAGTGGGCTTAGTCTTGATTCGCTTGACGCTGCTG | 12.1 log fluorescence intensity
TACTGACTTATATATGCGAATGCACATCAATAGACCGTCTTGATTCGCTTGACGCTGCTG | 8.32 log fluorescence intensity
CACAATTTTTACAGTAATGTAGCACGCGTAAATCCTGTCTTGATTCGCTTGACGCTGCTG | 8.32 log fluorescence intensity
GCTGCTGCGGTGCATACCCCACCGGATGTGACCCTGGTCTTGATTCGCTTGACGCTGCTG | 10.1 log fluorescence intensity
GGAAAAAGGCCCAGGGTAACACCGGAAGTGCGCTTAGTCTTGATTCGCTTGACGCTGCTG | 11.7 log fluorescence intensity
TAAAGGGAAGACGGTTGTGGTAGTTCCGGGTATTACGTCTTGATTCGCTTGACGCTGCTG | 8.47 log fluorescence intensity
GGAAATAGGCCCAGGGTAACACCGGAAGTGGGCTTAGTCTTGATTCGCTTGACGCTGCTG | 12 log fluorescence intensity
TAAAGCGAAGACGGTTGTGGTAGTTCCGGGTATTAAGTCTTGATTCGCTTGACGCTGCTG | 8.48 log fluorescence intensity
CGGAAGTGTCGTAAACGTCGGATATCCGGTTTTTCTGTCTTGATTCGCTTGACGCTGCTG | 11.9 log fluorescence intensity
GGAAAAGGGCCCAGGGTAACACCGGAAGTGGGCTTAGTCTTGATTCGCTTGACGCTGCTG | 11.8 log fluorescence intensity
GGAAAAAGGCCCAGGGTAACACCGTAAGTGGGCTTAGTCTTGATTCGCTTGACGCTGCTG | 8.34 log fluorescence intensity
GGAAAAAGGCCCTGGGTAACACCGGAAGTGGGCTTAGTCTTGATTCGCTTGACGCTGCTG | 12 log fluorescence intensity
CGGAAGTGTCGTAAACGTCGGAAATCCGGTTCTTCTGTCTTGATTCGCTTGACGCTGCTG | 9.71 log fluorescence intensity
TAAAGGGAAGACGGTTGTGGTAGTTCCGGGTAATAAGTCTTGATTCGCTTGACGCTGCTG | 8.57 log fluorescence intensity
TAAAGGGAAGACGGTTGTGGTAGTTCCGGGTATTCAGTCTTGATTCGCTTGACGCTGCTG | 8.52 log fluorescence intensity
GTGTATAGGGTCCCATCCAACACACGTGTTAAAATGGTCTTGATTCGCTTGACGCTGCTG | 8.3 log fluorescence intensity
GGAAAAAGGCCCAGGATAACACCGGAAGTGGGCTTAGTCTTGATTCGCTTGACGCTGCTG | 12.2 log fluorescence intensity
CGGAAGTGTCGTAAACGTCGGATATCCGGCTCTTCTGTCTTGATTCGCTTGACGCTGCTG | 10.7 log fluorescence intensity
CGGAAGTGTCGTAAACGTCGGATATCCGGTACTTCTGTCTTGATTCGCTTGACGCTGCTG | 11.8 log fluorescence intensity
AGGAAGTGTCGTAAACGTCGGATATCCGGTTCTTCTGTCTTGATTCGCTTGACGCTGCTG | 12 log fluorescence intensity
CGGAAGTGTCGTAGACGTCGGATATCCGGTTCTTCTGTCTTGATTCGCTTGACGCTGCTG | 11.7 log fluorescence intensity
GGAAAAAGGCCCAGGGTAACACCGGAAGTGGGCTTAGTCTTGATTCGCTTGACGCTGCTG | 12 log fluorescence intensity

Sequence | binding signal
CAGCATAGGACTTCTTCCCTGAAGCAATTGATAACCGTCTTGATTCGCTTGACGCTGCTG | 8.39 log fluorescence intensity
TCCGGCTACCAGCTCCACCCACTTCCGGCCTTGTAGGTCTTGATTCGCTTGACGCTGCTG | 13.1 log fluorescence intensity
GGAAAAAGGCCCAGGCTAACACCGGAAGTGGGCTTAGTCTTGATTCGCTTGACGCTGCTG | 12.1 log fluorescence intensity
CGGAAGTGTCGTAAATGTCGGATATCCGGTTCTTCTGTCTTGATTCGCTTGACGCTGCTG | 11.9 log fluorescence intensity
GGAAAAAGGCACAGGGTAACACCGGAAGTGGGCTTAGTCTTGATTCGCTTGACGCTGCTG | 12.1 log fluorescence intensity
GCTGCTGCGGTGCATACACCACCGGATGTGACCCCGGTCTTGATTCGCTTGACGCTGCTG | 10.2 log fluorescence intensity
CGGAACTGTCGTAAACGTCGGATATCCGGTTCTTCTGTCTTGATTCGCTTGACGCTGCTG | 11.8 log fluorescence intensity
CACAATTTTTATAGTAATGTAGCACGCGTAACTCCTGTCTTGATTCGCTTGACGCTGCTG | 8.41 log fluorescence intensity
CAGCATAGGACTTCTTCCCTGAACCAATTGATAACCGTCTTGATTCGCTTGACGCTGCTG | 8.33 log fluorescence intensity
CAGAAGTGTCGTAAACGTCGGATATCCGGTTCTTCTGTCTTGATTCGCTTGACGCTGCTG | 12.1 log fluorescence intensity
GATTAATTTCTGCCCTTTTTCGCACGTGCCATAACAGTCTTGATTCGCTTGACGCTGCTG | 8.42 log fluorescence intensity
CAGCATAGGACTTCTTCCCTGAAGCAATTGATAACGGTCTTGATTCGCTTGACGCTGCTG | 8.34 log fluorescence intensity
TAAAGGGAAGACGGTTGTAGTAGTTCCGGGTATTAAGTCTTGATTCGCTTGACGCTGCTG | 8.81 log fluorescence intensity
CACTGACTTATATATGCGAATGCACATGAATAGACCGTCTTGATTCGCTTGACGCTGCTG | 8.35 log fluorescence intensity
TAAACGGAAGACGGTTGTGGTAGTTCCGGGTATTAAGTCTTGATTCGCTTGACGCTGCTG | 10.1 log fluorescence intensity
CGGAAGTGTCGTAACCGTCGGATATCCGGTTCTTCTGTCTTGATTCGCTTGACGCTGCTG | 11.9 log fluorescence intensity
TCCGGCTACCAGCTCCACCCACTTCAGGCCTTATAGGTCTTGATTCGCTTGACGCTGCTG | 8.46 log fluorescence intensity
CCGAAGTGTCGTAAACGTCGGATATCCGGTTCTTCTGTCTTGATTCGCTTGACGCTGCTG | 12 log fluorescence intensity
GGAAAAAGGCCCAGGGTATCACCGGAAGTGGGCTTAGTCTTGATTCGCTTGACGCTGCTG | 11.4 log fluorescence intensity
GGGAAAAGGCCCAGGGTAACACCGGAAGTGGGCTTAGTCTTGATTCGCTTGACGCTGCTG | 11.9 log fluorescence intensity
CGGAAGTGTCGGAAACGTCGGATATCCGGTTCTTCTGTCTTGATTCGCTTGACGCTGCTG | 12.8 log fluorescence intensity
CGGAATTGTCGTAAACGTCGGATATCCGGTTCTTCTGTCTTGATTCGCTTGACGCTGCTG | 12.2 log fluorescence intensity
CGGAAGTGTCTTAAACGTCGGATATCCGGTTCTTCTGTCTTGATTCGCTTGACGCTGCTG | 11.6 log fluorescence intensity
